According to PubChem BioAssay (NCATS):
Inconclusive results are not listed. A call without a number means that no potency is given here. Calls of active or inactive are those of the source. Unless noted, calls follow the shape of the dose curve; as a rule, active = well fitted curve in the direction sought with a large enough effect; inconclusive = small, poorly fitted or top-dose-only effect, or another doubt; inactive = no such curve, though single readings can be large; an effect the other way counts as inactive or inconclusive.

Legend:
[1] = qHTS for Inhibitors of Plasmodium falciparum (7G8) proliferation (AID 504316); also: nearly all actives have a fitted effect of over 65% in size
Procedure, shortened: (§1)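 Parasite growth measured as SYBR Green DNA fluorescence (ex 485, em 535 nm) after overnight lysis following 72 h culture at 37 °C, 0.3% parasitemia, 2.5% hematocrit. Values normalized against DMSO and 0.29 uM artemisinin controls, with plate-stack correction.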

[2] = target: Atrial natriuretic peptide receptor 1 (Homo sapiens) (UniProt P16066); experiment: Natriuretic polypeptide receptor (hNpr1) antagonism - Pilot CMLD screen (AID 1347052; calls by dose curve;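 also: cGMP level read as GloSensor luciferase luminescence after agonist stimulation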)
Atrial natriuretic peptide receptor 1 (Homo sapiens), sequence (P16066 whole entry, looked up): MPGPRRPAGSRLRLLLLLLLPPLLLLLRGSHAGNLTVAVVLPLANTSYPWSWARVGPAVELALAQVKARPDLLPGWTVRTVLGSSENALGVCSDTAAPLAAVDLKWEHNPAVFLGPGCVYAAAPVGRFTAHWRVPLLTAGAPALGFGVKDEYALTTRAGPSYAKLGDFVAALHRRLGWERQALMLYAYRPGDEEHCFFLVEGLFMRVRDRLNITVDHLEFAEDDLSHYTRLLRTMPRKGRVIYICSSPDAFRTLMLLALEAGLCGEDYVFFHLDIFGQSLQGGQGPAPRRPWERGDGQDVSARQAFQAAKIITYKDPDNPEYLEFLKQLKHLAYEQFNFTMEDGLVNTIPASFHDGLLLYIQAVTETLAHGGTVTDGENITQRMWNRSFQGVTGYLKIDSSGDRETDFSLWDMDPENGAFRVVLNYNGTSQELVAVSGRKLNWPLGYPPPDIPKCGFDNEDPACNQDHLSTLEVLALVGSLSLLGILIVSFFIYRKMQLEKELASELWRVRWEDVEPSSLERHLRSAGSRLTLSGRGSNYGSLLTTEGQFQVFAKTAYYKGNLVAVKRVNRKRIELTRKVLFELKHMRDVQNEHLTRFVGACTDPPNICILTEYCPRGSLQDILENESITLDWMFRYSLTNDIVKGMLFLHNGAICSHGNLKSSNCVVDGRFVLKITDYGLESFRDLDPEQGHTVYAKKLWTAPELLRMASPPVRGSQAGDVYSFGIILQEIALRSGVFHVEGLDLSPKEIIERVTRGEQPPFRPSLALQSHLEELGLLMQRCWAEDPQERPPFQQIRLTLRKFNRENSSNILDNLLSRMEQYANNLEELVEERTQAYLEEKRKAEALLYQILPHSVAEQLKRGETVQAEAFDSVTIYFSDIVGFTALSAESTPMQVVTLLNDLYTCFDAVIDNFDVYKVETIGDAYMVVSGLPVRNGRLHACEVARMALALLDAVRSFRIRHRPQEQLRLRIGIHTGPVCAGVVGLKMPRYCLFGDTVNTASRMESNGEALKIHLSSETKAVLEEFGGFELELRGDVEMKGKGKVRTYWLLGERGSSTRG

[3] = qHTS for Inhibitors of Plasmodium falciparum (HB3) proliferation (AID 504318); also: nearly all actives have a fitted effect of over 60% in size
Procedure, shortened: as §1

[4] = qHTS for Inhibitors of Plasmodium falciparum (CP250) proliferation (AID 504320)
Procedure, shortened: as §1
Potency is read from the fitted curve at half-maximal effect.

## CCCCCCc1cc2cc(OC)c(OC)cc2c2c(C(=O)OC)c(C(=O)OC)c(C(=O)OC)n12
[1]
  Potency: 1.9 µM (active)
[2]
  Potency: inactive

## COc1ccccc1C=CC1=CC2(C)CC1(C)C(c1ccccc1OC)CC2=O (stereo unspecified)
[1]
  Potency: 1.69 µM (active)
[3]
  Potency: 1.69 µM (active)
[2]
  Potency: inactive

## COC(=O)[C@@H]1CC[C@H](C)[C@@H](c2ccc(C)cc2)N1C(=O)c1ccc(C=NOC[C@H]2O[C@H](c3ccccc3)C=C[C@H]2Oc2ccc(OC)cc2)cc1
[1]
  Potency: inactive
[2]
  Potency: inactive

## CCCCCCCc1cc2ccc(F)cc2c2c(C(=O)OC)c(C(=O)OC)c(C(=O)OC)n12
[1]
  Potency: inactive
[2]
  Potency: inactive

## CC(CCN1CCCc2nc(C)c(C)cc21)=NO[C@H](C)c1cn([C@H](CO)Cc2ccccc2)nn1
[1]
  Potency: 1.51 µM (active)
[2]
  Potency: inactive

## CC(C)OC(=O)[C@H](C)NC(=O)N1CCc2nc(COc3ccccc3)c3c(c2C1)CO[C@@H](C)C3
[1]
  Potency: 1.35 µM (active)
[3]
  Potency: 2.62 µM (active)
[4]
  Potency: inactive
[2]
  Potency: inactive

## COC(=O)c1ccc(CN2C(=O)[C@]3(OCCC=C[C@@H]3C)c3ccccc32)cc1
[1]
  Potency: inactive
[3]
  Potency: inactive
[4]
  Potency: inactive
[2]
  Potency: inactive

## COC(=O)C1=C(C)N(Cc2ccccc2)C(=NCCc2ccc(O)cc2)NC1c1ccc(Br)cc1 (stereo unspecified)
[1]
  Potency: inactive
[3]
  Potency: inactive
[2]
  Potency: inactive

## CC1=C[C@@H](COc2ccccc2)O[C@@]2(C1)C(=O)N(Cc1ccccc1)c1ccccc12
[1]
  Potency: 0.757 µM (active)
[3]
  Potency: inactive
[4]
  Potency: inactive
[2]
  Potency: inactive

## C=CC[C@@H]1C=C[C@H](ON=C(C)CCN2CCCc3nc(C)c(C)cc32)[C@H](CO)O1
[1]
  Potency: 0.0757 µM (active)
[3]
  Potency: 2.51 µM (active)
[2]
  Potency: inactive

## COC(=O)C1=C(C)N(Cc2ccccc2)C(=NCC(C)C)NC1c1cccc(F)c1 (stereo unspecified)
[1]
  Potency: inactive
[3]
  Potency: inactive
[2]
  Potency: inactive

## COC(=O)C1=C(C(=O)OC)[C@@H]2N(Cc3ccccc3)c3ccccc3[C@@]23C[C@@H](CO)N(C(=O)CC(C)C)C3=N1
[1]
  Potency: 1.69 µM (active)
[2]
  Potency: inactive

## CCN1C(=NCc2cc(OC)c(OC)c(OC)c2)NC(c2cccc(F)c2)C(C(=O)OC)=C1C (stereo unspecified)
[1]
  Potency: 0.849 µM (active)
[2]
  Potency: inactive

## CC(C)(C)Nc1oc(-c2ccccc2)nc1C=Cc1ccccc1
[1]
  Potency: 1.51 µM (active)
[3]
  Potency: 1.69 µM (active)
[2]
  Potency: inactive

## COC(=O)C1=C(C)N(Cc2ccccc2)C(=NCC2CC2)NC1c1cccc(C(F)(F)F)c1 (stereo unspecified)
[1]
  Potency: inactive
[2]
  Potency: inactive

## CC#CCN1c2ccccc2[C@]23CCC(=O)N(Cc4ccco4)C2=NC(C(=O)OC)=C(C(=O)OC)[C@H]13
[1]
  Potency: 1.69 µM (active)
[2]
  Potency: inactive

## COC(=O)C1=C(C)N(Cc2ccccc2)C(=NCC2CC2)NC1c1ccc(Br)cc1 (stereo unspecified)
[1]
  Potency: inactive
[2]
  Potency: inactive

## O=C1C2=C(C(=O)c3ccccc31)[C@H]1O[C@](c3ccsc3)(Cc3ccccc31)O2
[1]
  Potency: 1.9 µM (active)
[2]
  Potency: inactive

## COc1ccc(-c2nc3c(c4c2C[C@H](c2ccccc2)OC4)CN(C(=O)c2cc(I)ccc2F)CC3)c(C)c1
[1]
  Potency: 1.9 µM (active)
[2]
  Potency: inactive

## COC(=O)C1=C(C)N(Cc2ccccc2)C(=NCCc2ccc([N+](=O)[O-])cc2)NC1c1cccc(F)c1 (stereo unspecified)
[1]
  Potency: 2.69 µM (active)
[3]
  Potency: inactive
[2]
  Potency: inactive

## CCOC(=O)[C@@]1([C@@H](NC(=O)OC)c2ccccc2)CCCC1=O
[1]
  Potency: inactive
[3]
  Potency: inactive
[2]
  Potency: inactive

## COC(=O)C1=C(C)N(Cc2ccccc2)C(=NCCCCO)NC1c1cccc(F)c1 (stereo unspecified)
[1]
  Potency: inactive
[3]
  Potency: inactive
[4]
  Potency: inactive
[2]
  Potency: inactive

## c1ccc(C2NCCc3c2[nH]c2ccccc32)cc1 (stereo unspecified)
[1]
  Potency: inactive
[3]
  Potency: inactive
[4]
  Potency: inactive
[2]
  Potency: inactive

## CC12C=C(C=Cc3ccc(Br)cc3)C(C)(C1)[C@H](c1ccc(Br)cc1)CC2=O (stereo partly specified)
[1]
  Potency: 1.69 µM (active)
[3]
  Potency: 1.69 µM (active)
[2]
  Potency: inactive

## CC1(C)CC(=O)C2=C(C1)O[C@@]1(CCCCN3C(=O)c4ccccc4C3=O)Cc3ccccc3[C@H]2O1
[1]
  Potency: 1.51 µM (active)
[3]
  Potency: 1.51 µM (active)
[2]
  Potency: inactive

## COc1ccc(O[C@H]2C=C[C@@H](c3ccccc3)O[C@H]2COC(=O)CCC(C)=NOC[C@@H](C)[C@H](OCc2ccccc2)C(C)C)cc1
[1]
  Potency: 1.9 µM (active)
[2]
  Potency: inactive

## C=C(C)C(=O)C=CC=Cc1ccccc1
[1]
  Potency: inactive
[3]
  Potency: inactive
[4]
  Potency: inactive
[2]
  Potency: inactive

## CCCCn1c(C)cc2c(c1=O)[C@H]1O[C@](CCCCN3C(=O)c4ccccc4C3=O)(Cc3ccccc31)O2
[1]
  Potency: 1.69 µM (active)
[2]
  Potency: inactive

## COc1cc2c(cc1OC)[C@@H]1O[C@](CCCCN3C(=O)c4ccccc4C3=O)(C2)Oc2cc(C)n(Cc3ccccc3)c(=O)c21
[1]
  Potency: 1.51 µM (active)
[3]
  Potency: 1.69 µM (active)
[4]
  Potency: 1.69 µM (active)
[2]
  Potency: inactive

## COc1ccc(O[C@H]2C=C[C@@H](c3ccccc3)O[C@H]2CON=C(C)CCN2CCCCc3nc(C)c(C)cc32)cc1
[1]
  Potency: 1.51 µM (active)
[4]
  Potency: inactive
[2]
  Potency: inactive

## CC(=O)OC[C@H]1O[C@H](CCON=C(C)CCN2CCc3nc(-c4ccccc4)c(-c4ccccc4)cc3C2)C=C[C@H]1OC(C)=O
[1]
  Potency: 1.51 µM (active)
[4]
  Potency: inactive
[2]
  Potency: inactive

## C[C@@H]1CC2=CCCC2[C@]2(O1)C(=O)N(Cc1ccc(Br)cc1)c1cccc(Br)c12 (stereo partly specified)
[1]
  Potency: inactive
[4]
  Potency: inactive
[2]
  Potency: inactive

## Cc1cc2c(c(=O)n1-c1ccccc1)[C@H]1O[C@](c3ccsc3)(Cc3ccccc31)O2
[1]
  Potency: 1.51 µM (active)
[4]
  Potency: inactive
[2]
  Potency: inactive

## CCN1C(=NCc2cc(OC)c(OC)c(OC)c2)NC(c2cccc(C(F)(F)F)c2)C(C(=O)OC)=C1C (stereo unspecified)
[1]
  Potency: 1.9 µM (active)
[4]
  Potency: inactive
[2]
  Potency: inactive

## O=C1CCCC2=C1[C@H]1O[C@](CCCCN3C(=O)c4ccccc4C3=O)(Cc3ccccc31)O2
[1]
  Potency: 1.9 µM (active)
[4]
  Potency: inactive
[2]
  Potency: inactive

## CC(C)=CCN1C(=O)[C@@]2(CC(C)=CC[C@@H](COc3ccccc3)O2)c2ccccc21
[1]
  Potency: 2.69 µM (active)
[4]
  Potency: inactive
[2]
  Potency: inactive

## C[C@H]1CC[C@H]2C(=O)N(Cc3ccc(Cl)cc3)C[C@@H](O)CN2[C@H]1c1ccc(Br)cc1
[1]
  Potency: 1.69 µM (active)
[4]
  Potency: inactive
[2]
  Potency: inactive

## C=COC[C@H]1CN2[C@H](c3ccc(Br)cc3)[C@H](C)CC[C@H]2C(=O)O1
[1]
  Potency: inactive
[4]
  Potency: 1.9 µM (active)
[2]
  Potency: inactive

## CCc1cc2c(nc1CC)CCN(CCC(C)=NO[C@H](C)c1cn([C@H](CO)Cc3ccccc3)nn1)C2
[1]
  Potency: 1.51 µM (active)
[4]
  Potency: inactive
[2]
  Potency: inactive

## CCCC[C@]12Cc3cc(C#N)ccc3[C@H](O1)c1c(cc(C)n(Cc3ccccc3)c1=O)O2
[1]
  Potency: 1.69 µM (active)
[4]
  Potency: inactive
[2]
  Potency: inactive

## COC(=O)N1C(C=CC=Cc2ccc(OC)cc2)=Cc2ccccc2C1CC(C)=O (stereo unspecified)
[1]
  Potency: 1.51 µM (active)
[4]
  Potency: inactive
[2]
  Potency: inactive

## COC(=O)C1=C(C)N(Cc2ccccc2)C(=NCc2ccc3c(c2)OCO3)NC1CCc1ccccc1 (stereo unspecified)
[1]
  Potency: inactive
[4]
  Potency: inactive
[2]
  Potency: inactive

## C=CC[C@](C)(O)c1ccccc1
[1]
  Potency: 1.51 µM (active)
[4]
  Potency: inactive
[2]
  Potency: inactive

## C[C@@H]1CC2=CCCC2[C@]2(O1)C(=O)N(CC1CC1)c1cccc(Br)c12 (stereo partly specified)
[1]
  Potency: inactive
[3]
  Potency: inactive
[4]
  Potency: inactive
[2]
  Potency: inactive

## N#Cc1ccc2c(c1)C[C@]1(CCCCN3C(=O)c4ccccc4C3=O)Oc3c(c(=O)oc4ccc(F)cc34)[C@@H]2O1
[1]
  Potency: 1.51 µM (active)
[4]
  Potency: inactive
[2]
  Potency: inactive

## CC1(C)CC(=O)C2=C(C1)O[C@@]1(CCCCN3C(=O)c4ccccc4C3=O)Cc3cc(C#N)ccc3[C@H]2O1
[1]
  Potency: 1.69 µM (active)
[4]
  Potency: inactive
[2]
  Potency: inactive

## CCN1C(=NCc2cccc(C(F)(F)F)c2)NC(c2ccccc2)C(C(=O)OC)=C1C (stereo unspecified)
[3]
  Potency: inactive
[2]
  Potency: inactive

## COc1cc2c(cc1OC)[C@@H]1O[C@](c3ccsc3)(C2)Oc2cc(C)n(Cc3ccccc3)c(=O)c21
[1]
  Potency: 1.51 µM (active)
[4]
  Potency: inactive
[2]
  Potency: 0.531 µM (active)

## C=CC[C@@H]1C=C[C@H](ON=C(C)CCN2CCc3nc(CC)c(CC)cc3C2)[C@H](CO)O1
[1]
  Potency: 1.69 µM (active)
[4]
  Potency: inactive
[2]
  Potency: inactive

## COc1ccc([C@]23Cc4cc(OC)c(OC)cc4[C@H](O2)C2=C(CCCC2=O)O3)cc1
[1]
  Potency: 1.51 µM (active)
[4]
  Potency: inactive
[2]
  Potency: inactive

## N#Cc1ccc2c(c1)C[C@]1(CCCCN3C(=O)c4ccccc4C3=O)Oc3c(c(=O)oc4ccccc34)[C@H]2O1
[1]
  Potency: 1.51 µM (active)
[4]
  Potency: inactive
[2]
  Potency: inactive

## COCCN1C(=O)NC(CCc2ccccc2)C(C(=O)OC)=C1C (stereo unspecified)
[1]
  Potency: inactive
[3]
  Potency: inactive
[4]
  Potency: inactive
[2]
  Potency: inactive

## C[C@@H]1CC[C@H]2C(=O)N(Cc3ccc(Cl)cc3)C[C@@H](O)CN2[C@H]1c1cccc(Br)c1
[1]
  Potency: 1.51 µM (active)
[4]
  Potency: inactive
[2]
  Potency: inactive

## CC1(C)CC(=O)C2=C(C1)O[C@@]1(CCCCN3C(=O)c4ccccc4C3=O)Cc3c(ccc4ccccc34)[C@H]2O1
[1]
  Potency: 1.51 µM (active)
[4]
  Potency: inactive
[2]
  Potency: inactive

## COc1ccc([C@]23Cc4cc(C#N)ccc4[C@H](O2)c2c(cc(C)n(Cc4ccccc4)c2=O)O3)cc1
[1]
  Potency: 1.69 µM (active)
[4]
  Potency: inactive
[2]
  Potency: inactive

## CCC(=O)N1C2=C(c3ccccc3[C@@H]1CC(=O)Nc1ccc3ccccc3c1)[C@H]1C(=O)N(c3ccccc3)C(=O)[C@@H]1[C@H](C)C2
[1]
  Potency: 1.51 µM (active)
[4]
  Potency: inactive
[2]
  Potency: inactive

## COc1ccc2c(c1)O[C@@H](c1ccc3c(c1)OCO3)[C@H](OC(=O)Nc1cc(OC)c(OC)c(OC)c1)C2=O
[1]
  Potency: 1.69 µM (active)
[4]
  Potency: inactive
[2]
  Potency: inactive

## COC(=O)C(C(=O)OC)c1ccccc1[N+](=O)[O-]
[1]
  Potency: inactive
[4]
  Potency: inactive
[2]
  Potency: inactive

## COCc1cc2cc3c(cc2c2c(C(=O)OC)c(C(=O)OC)c(C(=O)OC(C)(C)C)n12)OCO3
[1]
  Potency: 1.51 µM (active)
[4]
  Potency: inactive
[2]
  Potency: 3.35 µM (active)

## COC(=O)C1=C(C(=O)OC)[C@@H]2N(Cc3ccccc3)c3ccccc3[C@@]23CCC(=O)N(CCc2ccccn2)C3=N1
[1]
  Potency: 1.51 µM (active)
[4]
  Potency: inactive
[2]
  Potency: inactive

## COc1cc2c(c(OC)c1OC)C(c1ccccc1)(c1ccccc1)CC2NC(=O)C(F)(F)F (stereo unspecified)
[3]
  Potency: 2.39 µM (active)
[2]
  Potency: inactive

## N#Cc1ccc2c(c1)C[C@]1(c3ccsc3)OC3=C(C(=O)OC4(CCCCC4)C3)[C@H]2O1
[1]
  Potency: inactive
[3]
  Potency: inactive
[4]
  Potency: inactive
[2]
  Potency: inactive
